Assay outcomes as filed in PubChem BioAssay.
The list is not random: actives were taken first. Their share in the collection is about 11%.
12-hLO inh: qHTS Assay for Inhibitors of 12-hLO (12-human lipoxygenase) | Potency, µM (highest dose often 57.1 µM), inactives show at the top dose activity change, negative = inhibition, most hits filed as inhibitors | 0.12% of 150,000 active | purified 12-hLO, xylenol orange hydroperoxide absorbance | Polyunsaturated fatty acid lipoxygenase ALOX12 (Homo sapiens), P18054; active means well fitted curve in the direction sought with a large enough effect; inconclusive means small, poorly fitted or top-dose-only effect, or another doubt; inactive means no such curve, though single readings can be large; an effect the other way counts as inactive or inconclusive; further: potency means the concentration at half of the fitted maximal effect; nearly all actives have a fitted effect of over 55% in size
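Purified human 12hLO (150 nM final) was preincubated with compounds for 15 min at room temperature in 25 mM Hepes pH 7.0, 0.01% Triton X-100, then reacted with 40 uM arachidonic acid for 30 min. Hydroperoxide was detected with ferrous iron/xylenol orange.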
IMPase inh: qHTS Assay for Identifying the Cell-Membrane Permeable IMPase Inhibitors; 120,000 tested, under 10 active; CHO-M1 cells, IP1 accumulation, HTRF TR-FRET ratio; inhibition (IP1 accumulation), % at 46.1 µM; active means well fitted curve in the direction sought with a large enough effect in the signal ratio, not every such curve was filed as active; inconclusive means small, poorly fitted or top-dose-only effect, or a change in a side signal; inactive means no such curve, though single readings can be large or run the other way; the % refers to the signal ratio;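 further: cells stimulated with carbachol in lithium chloride buffer; plate controls were DMSO basal wells for no effect and reference inhibitor wells for full effect; higher means more IMPase inhibition seen as more IP1 and lower FRET ratio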
Target sequence (P97697 whole entry, looked up): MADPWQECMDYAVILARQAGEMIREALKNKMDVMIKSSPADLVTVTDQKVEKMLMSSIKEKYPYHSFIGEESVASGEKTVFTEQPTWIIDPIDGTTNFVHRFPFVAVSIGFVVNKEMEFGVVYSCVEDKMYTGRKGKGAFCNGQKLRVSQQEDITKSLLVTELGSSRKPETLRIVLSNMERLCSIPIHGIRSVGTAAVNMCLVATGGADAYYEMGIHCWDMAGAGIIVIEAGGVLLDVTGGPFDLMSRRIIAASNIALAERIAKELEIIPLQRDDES
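Carbachol-driven Gq signalling in CHO-M1 cells (2000/well) generates IP1. Compounds that block IMPase raise IP1 and so reduce the FRET signal from Eu-anti-IP1 and d2-IP1 after a 10 min room-temperature lysis.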
HPGD inh: qHTS Assay for Inhibitors of HPGD (15-Hydroxyprostaglandin Dehydrogenase); 4.3% of 150,000 active; Potency, µM, without a hit: at the top dose activity change, negative = inhibition, most hits filed as inhibitors; purified HPGD, NADH fluorescence kinetic, PGE2 substrate; 15-hydroxyprostaglandin dehydrogenase [NAD(+)] (Homo sapiens), P15428; further: potency means the concentration at half of the fitted maximal effect
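20 nM HPGD preincubated 15 min at room temperature with compound in 50 mM Tris-HCl pH 8, 0.01% Tween 20. Started with 1 mM NAD+ and 30 uM prostaglandin E2; NADH fluorescence (360/450 nm) read 5 times over 30-s intervals, last minus first.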
IMPase Li inh: qHTS Assay for Identifying the Cell-Membrane Permeable IMPase Inhibitors: Potentiation with Lithium; CHO-M1 cells, IP1 TR-FRET (IP-One), carbachol + lithium; Potency, µM (top dose mostly 59.4 µM), inactives show at the top dose activity, negative = IMPase inhibition, actives largely listed as inhibitors; 0.35% of 210,000 active; AID 1457, 2008; active means well fitted curve in the direction sought with a large enough effect; inconclusive means small, poorly fitted or top-dose-only effect, or another doubt; inactive means no such curve, though single readings can be large; an effect the other way counts as inactive or inconclusive;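 further: IP1 builds up when IMPase is blocked and the TR-FRET signal falls; potency means the concentration at half of the fitted maximal effect; plate controls were basal vehicle for no effect and high inhibitor control for full effect; nearly all actives have a fitted effect of over 50% in size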
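Steps: plate 2000 CHO-M1 cells per well and culture 16–30 h; add compound and lithium; incubate 30 min, 37C; add d2-IP1 tracer and Eu cryptate anti-IP1 antibody in lysis buffer; read after 10 min at room temperature.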
ALDH1A1 inh: qHTS Assay for Inhibitors of Aldehyde Dehydrogenase 1 (ALDH1A1) | 7.3% of 220,000 active | AID 1030, 2008 | Potency, µM (highest dose often 75.3 µM), inactives show at the highest dose activity, negative = inhibition, actives largely listed as inhibitors | Purified ALDH1A1, NADH fluorescence, propionaldehyde substrate;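 further: potency means the concentration at half of the fitted maximal effect; plate controls were no enzyme wells and a reference inhibitor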
Target sequence (P00352 whole entry, looked up): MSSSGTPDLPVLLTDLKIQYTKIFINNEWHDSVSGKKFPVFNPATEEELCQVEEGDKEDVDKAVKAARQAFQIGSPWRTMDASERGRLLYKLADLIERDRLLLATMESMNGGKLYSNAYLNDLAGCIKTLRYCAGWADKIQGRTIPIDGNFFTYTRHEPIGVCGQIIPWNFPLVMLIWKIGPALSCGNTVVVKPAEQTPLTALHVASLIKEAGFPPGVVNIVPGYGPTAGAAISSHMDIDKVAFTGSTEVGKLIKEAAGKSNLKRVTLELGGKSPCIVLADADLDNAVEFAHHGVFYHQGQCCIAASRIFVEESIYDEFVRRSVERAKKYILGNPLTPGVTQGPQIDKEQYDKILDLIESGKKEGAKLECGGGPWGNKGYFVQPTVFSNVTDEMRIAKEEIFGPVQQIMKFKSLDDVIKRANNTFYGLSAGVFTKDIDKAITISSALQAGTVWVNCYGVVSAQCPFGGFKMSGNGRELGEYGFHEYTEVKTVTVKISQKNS
PNC inhibitor: High Content Assay for Compounds that inhibit the Assembly of the Perinucleolar Compartment; PC3M PTB-GFP, PNC prevalence imaging, 16 h; stronger effect = lower value; activity change (PNC), negative = inhibition, % at 10 µM; 3.1% of 140,000 active; AID 2417, 2010;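 active means readout at or below -70, meaning at least 70% loss of cells showing the perinucleolar compartment, a nuclear body marking cancer cells; inconclusive means readout between -30 and a set limit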;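 further: plate controls were DMSO wells for no effect and camptothecin positive control wells for full effect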
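PC3M cells stably expressing PTB-GFP, 750–1000 cells/well, treated 16 h at 37 °C with compound (23 nl of library stock), in duplicate. After paraformaldehyde fixation and Hoechst stain, imaged at 20x; PNC prevalence scored by image analysis.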
* = called active by the depositor; ? = inconclusive; / = no result shown; ! = not active in a repeat; [ ] = remark or other dose. Unless noted, the call rests on the fitted dose curve; in most records, active means well fitted inhibition curve with a large enough effect (not every such curve was filed as active); inconclusive means small, poorly fitted or top-dose-only effect, or another doubt; inactive means no such curve, though single readings can be large or run the other way. Unless noted, on the % scale 0 is the no-effect control and ±100 the full control effect.

SMILES	12-hLO inh	IMPase inh	HPGD inh	IMPase Li inh	ALDH1A1 inh	PNC inhibitor
CC(c1ccccc1)C1C(C#N)=C(N)SC(N)=C1C#N (configuration not stated)	-21%	12	/	/	20µM*	7
CCC1CCCCN1C(=O)c1cc(-c2ccc(Cl)c(Cl)c2)on1 (configuration not stated)	-3%	-12	4.5µM*	-11%	-1%	-20
COCCCC/C(=N\OCCN)c1ccc(C(F)(F)F)cc1	-1%	/	-3%	10µM*!	-6%	8
CCn1c(=O)cc(OCC(=O)N2CCCCCC2)c2ccccc21	1%	5	32µM*	-2%[38.3 µM]	?	?
O=S(=O)(Cc1ccccc1Cl)CC(O)COc1ccccc1Cl (configuration not stated)	-10%	-4	11µM*	11%[38.3 µM]	-4%	-18
Cc1ccc(CN2CCc3c(OCC(=O)Nc4cccc(C)c4C)cccc3C2=O)cc1	1%	/	-19%	20%	25µM*	-23
Cc1cccnc1NC(=O)CCCN1C(=O)c2ccccc2C1=O	2%	0	-5%	16%[38.3 µM]	11%	-7
Cc1ccc(C(=O)N2NC(c3ccccc3F)C3C(=O)N(c4cccc(C)c4)C(=O)C32)cc1 (configuration not stated)	-5%	/	-28%	10%	2.5µM*	38
C=C1CC[C@@H]2O[C@@]2(C)CC[C@H]2[C@H]1CC2(C)C	-3%	-2	-3%	14%	-10%	/
CO[C@@H]1/C=C\O[C@]2(C)Oc3c(C)c(O)c4c(O)c(cc(O)c4c3C2=O)NC(=O)/C(C)=C\C=C/[C@H](C)[C@@H](O)[C@H](C)[C@H](O)C(C)[C@H](OC(C)=O)[C@@H]1C (some centres not stated)	/	/	-13%	-6%	-6%[13.5 µM]	/
CN1CCN(Cc2ccc(OCc3ccccc3)cc2)CC1	3%	0	0%	-20%[38.3 µM]	-5%	-86*
CN(C)S(=O)(=O)c1ccc(C(=O)Nc2nc(-c3cccs3)cs2)cc1	-6%	16	?	16%[38.3 µM]	162%	30
O=C(O)[C@@H]1[C@@H]2C[C@H]3c4[nH]c5ccccc5c4CCN3C[C@@H]2CC[C@@H]1O	-1%[25.6 µM]	6[20.6 µM]	-26%	8%	-3%[20.9 µM]	/
Cc1cccc(-n2nnnc2SCC(=O)Nc2cccc(S(N)(=O)=O)c2)c1	/	/	/	/	7.9µM*	/
CCOc1ccccc1N(CC(=O)NCCSc1ccccc1)S(=O)(=O)c1ccccc1	/	5	/	/	/	/
CCOc1ccc(C(=O)O)cn1	/	/	/	-6%	15%	/
FC(F)(F)c1cc(NC(=S)Nc2ccc3ccccc3c2)cc(C(F)(F)F)c1	/	/	-21%	7%	-2%	/
OC[C@@H]1O[C@@H](n2cnc3c(NC4CCCCC4)ncnc32)[C@@H](O)[C@H]1O	-6%	5	/	/	/	/
O=C(/C=C/c1ccccc1)Oc1cccc(C(=S)N2CCOCC2)c1	/	/	/	3%	4.5µM*	/
CCCCC/C=C\C\C=C/C=C/C=C/[C@@H](SCC(NC(=O)CCC(N)C(=O)O)C(=O)NCC(=O)O)[C@@H](O)CCCC(=O)O (some centres not stated)	1%	/	-5%	2%	0%	/
Cc1ccccc1-c1cc(N(C)C)ncn1	/	/	/	-12%	?	/
CC(=O)OCc1cc(-c2nn(C)c(=O)c3ccccc23)ccc1C	/	/	/	3%	-4%	/
O=C(COC(=O)c1c(Cl)cccc1Cl)NC1CCCCC1	/	/	/	-1%	0%	/
Cc1ccc(C(=O)CSc2ncnc3sc4c(c23)CCC(C)C4)cc1 (configuration not stated)	0%	4	-13%	6%	-13%	-119*
c1cncc(-c2csc(NCc3ccco3)n2)c1	-6%	2	14µM*	16%[38.3 µM]	?	18
SMILES	12-hLO inh	IMPase inh	HPGD inh	IMPase Li inh	ALDH1A1 inh	PNC inhibitor
N#Cc1c(NC(=O)CSc2nnnn2C2CCCC2)sc2c1CCCC2	-1%	3	-21%	26%[38.3 µM]	3.5µM*	-2
CC(C)c1nc(SCC(=O)N2CCCC2)c2ccccc2n1	-1%	2	-13%	-18%[38.3 µM]	3.2µM*	26
Cc1ccc(-c2noc(CCC(=O)N(C)c3ccccc3F)n2)cc1	/	-2	/	/	/	/
CN1CCN(c2ccc([N+](=O)[O-])cc2C(=O)c2ccc(Br)cc2)CC1	-14%	13	-12%	0%[38.3 µM]	28µM*	-14
COc1ccc(CN(C(C)=O)c2cccc(C)c2C)cc1	-7%	10	-4%	44%[38.3 µM]	5µM*	-107*
C=CCN(Cc1cccc(OC)c1OC)S(=O)(=O)N(C)C	10%	7	-14%	2%[38.3 µM]	25µM*	42
CCCCOC(=O)C1=C(C)Nc2nnnn2C1c1ccccc1Cl (configuration not stated)	-9%	2	-8%	20%[38.3 µM]	0.45µM*	-7
Cc1ccc(/C([O-])=C(/C(=S)NCc2ccccc2)[n+]2ccccc2)cc1[N+](=O)[O-]	/	/	/	4%	?	/
CC(=O)C(Cl)C(=O)Nc1ccccc1 (configuration not stated)	/	/	/	-1%	1.3µM*	/
COc1ccc(OC)c(-n2c(=S)[nH]c3cc(C(=O)N(C)Cc4ccccc4)ccc3c2=O)c1	/	/	/	5%	?	/
C=CCn1c(=O)/c(=C/c2ccc(O)cc2)s/c1=C(/C#N)c1nnc2n1CCCCC2	-3%	7	-11%	6%[38.3 µM]	?	-14
C/C(=N\NS(=O)(=O)c1ccccc1)c1ccc2c(c1)OCO2	/	/	/	10%	?	/
O=C(c1ccco1)n1nc(-c2ccccc2)nc1NCc1ccc(F)cc1	/	-10	/	/	/	/
COc1cc(NC(=S)Nc2cccc(C)n2)cc(OC)c1OC	/	/	/	2%	5%	/
O=C(N/N=C/c1ccccn1)c1[nH]c2ccc([N+](=O)[O-])cc2c1-c1ccccc1	/	/	/	15%	4.5µM*	/
C[C@]12CC[C@H]3c4ccc(O)cc4CC[C@@H]3[C@H]1CC[C@@H]2OC(=O)CCC1CCCC1	-6%[11.4 µM]	/	-10%	-2%	10%[13.5 µM]	/
